Gal4-VP16 FLuc: inhibits Gal4-VP16 luciferase reporter, ROR gamma counter-screen; Drosophila S2 Gal4-VP16 UAS-luciferase, luminescence, 20 h; Potency, µM (titrated, usually from 53.6 µM), usual class: inhibitors; 310,000 compounds, 3.5% hits; AID 2546;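 note: Gal4-VP16 expression switched on by copper sulfate through the metallothionein promoter; nearly all actives have a fitted effect of over 50% in size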
NPSR antag: blocks cAMP signaling of the human neuropeptide S receptor; Q6W5P4; 220,000 compounds, 1% hits; CHO-NPSR cells, cAMP TR-FRET, antagonist mode; Potency, µM (titrated, usually from 38.3 µM), most hits filed as inhibitors; note: nearly all actives have a fitted effect of over 50% in size
Target sequence (Q6W5P4 whole entry, looked up): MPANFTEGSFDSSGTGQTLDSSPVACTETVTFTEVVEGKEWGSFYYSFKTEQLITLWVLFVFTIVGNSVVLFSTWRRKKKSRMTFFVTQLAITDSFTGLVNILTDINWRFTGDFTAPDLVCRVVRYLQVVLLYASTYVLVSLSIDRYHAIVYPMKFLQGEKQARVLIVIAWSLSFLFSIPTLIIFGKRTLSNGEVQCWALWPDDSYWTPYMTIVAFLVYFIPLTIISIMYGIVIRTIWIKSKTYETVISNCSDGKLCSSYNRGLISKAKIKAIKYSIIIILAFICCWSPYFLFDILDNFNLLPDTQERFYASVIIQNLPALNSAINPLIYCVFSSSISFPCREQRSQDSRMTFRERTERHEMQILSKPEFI
RORg inh: blocks mouse ROR gamma transcriptional activity; Drosophila S2 Gal4-RORgamma UAS-luciferase reporter, 20 h; P51450; Potency, µM (titrated, usually from 53.6 µM), most hits filed as inhibitors; 310,000 compounds, 5.4% hits; note: nearly all actives have a fitted effect of over 60% in size
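Luminescence from a UAS-regulated Photinus luciferase reporter in stably transfected Drosophila Schneider cells is measured; decreased signal marks ROR gamma inhibition. Fusion expression is induced by 700 uM copper sulfate for 20 hr.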
B2AR arrestin: agonists driving beta-arrestin recruitment to human beta2-adrenergic receptor | P07550 | beta-arrestin recruitment to beta2AR, cell-based reporter | Potency, µM (top dose mostly 46.1 µM), hits mostly activators | 330,000 compounds, 0.02% hits | AID 492947; note: nearly all actives have a fitted effect of over 65% in size
Hits are given with their value. An excerpt weighted towards active compounds, which were near 5.7% of everything screened. Calls come from the whole dose curve; as a rule, active = well fitted curve in the direction sought with a large enough effect; inconclusive = small, poorly fitted or top-dose-only effect, or another doubt; inactive = no such curve, though single readings can be large; an effect the other way counts as inactive or inconclusive.

COc1ccc(C(CNC(=O)c2ccc(-c3ccccc3)cc2)N(C)C)cc1OC (stereo not given) was read as Gal4-VP16 FLuc inactive, RORg inh inactive and B2AR arrestin inactive.
For Cc1c(CCOC(=O)CC23CC4CC(CC(C4)C2)C3)sc[n+]1CC(=O)c1ccccc1 the results were Gal4-VP16 FLuc 4.5µM, NPSR antag inconclusive, RORg inh inconclusive and B2AR arrestin inactive.
`O=C(NC(=S)Nc1ccc(N2CCOCC2)cc1)c1cccc(Cl)c1` gave Gal4-VP16 FLuc 11µM, NPSR antag inactive, RORg inh 2.5µM and B2AR arrestin inactive.
`COC(=O)N1CCC[C@@]2(CCN(C(=O)Nc3ccccc3)C2)C1` gave Gal4-VP16 FLuc inactive and RORg inh inactive.
`COc1cc(/C=N/N=C2/NC(=O)C(Cc3ccccc3)S2)ccc1O` (stereo not given) gave Gal4-VP16 FLuc inconclusive, NPSR antag inactive, RORg inh 14µM and B2AR arrestin inactive.
O=C(/C=C/c1ccccc1)NC(=S)Nc1cccnc1 was read as Gal4-VP16 FLuc inactive, NPSR antag inactive, RORg inh 7.1µM and B2AR arrestin inactive.
`Oc1ccc(Cl)cc1/C=C/c1ccc2cccc(O)c2n1` gave Gal4-VP16 FLuc 4.5µM, NPSR antag inactive, RORg inh 3.2µM and B2AR arrestin inconclusive.
COc1cccc(N=Nc2ccc3ccccc3c2O)c1 was read as Gal4-VP16 FLuc inconclusive, RORg inh 8.91µM and B2AR arrestin inactive.
Screening COCCCN(C(=S)Nc1cc(Cl)cc(Cl)c1)C(C)c1ccccn1 (stereo not given) returned Gal4-VP16 FLuc inconclusive, NPSR antag inconclusive, RORg inh 7.08µM and B2AR arrestin inactive.
`O=c1c(Cl)c(NCCCO)cnn1-c1nc2ccccc2[nH]1` gave Gal4-VP16 FLuc 3.5µM, NPSR antag inconclusive, RORg inh 5µM and B2AR arrestin inconclusive.
C[C@H](CO)N1C[C@H](C)[C@@H](CN(C)Cc2ccc(Oc3ccccc3)cc2)Oc2c(NS(=O)(=O)c3cn(C)cn3)cccc2C1=O was read as B2AR arrestin inactive.
`CC[C@H](C)[C@H](NC(=O)[C@H](CCC(=O)O)NC(=O)CNC(=O)[C@H](CCCCN)NC(=O)[C@H](CCC(=O)O)NC(=O)[C@H](CCSC)NC(=O)[C@H](CCSC)NC(=O)[C@H](CCSC)NC(=O)[C@H](CCC(=O)O)NC(=O)CNC(=O)[C@H](CO)NC(=O)[C@H](CO)NC(=O)[C@H](CO)NC(=O)[C@@H](N)CC(N)=O)C(=O)N[C@@H](CCCCN)C(=O)O` gave Gal4-VP16 FLuc inactive and RORg inh inactive.
CSc1cccc(NC(=S)Nc2cc(C)ccc2C)c1 was read as Gal4-VP16 FLuc inconclusive, NPSR antag inconclusive, RORg inh 11µM and B2AR arrestin inactive.
Screening CCCN(CCc1cccs1)[C@H]1CCc2c(O)cccc2C1 returned Gal4-VP16 FLuc inactive and RORg inh inactive.
For Fc1ccc(-c2n[nH]c(=S)n2Cc2ccccc2)cc1 the results were Gal4-VP16 FLuc 11µM, RORg inh 2.8µM and B2AR arrestin inactive.
For COc1cc([C@@H]2CC(=O)c3c(O)cc(O)cc3O2)ccc1O the results were Gal4-VP16 FLuc inactive and RORg inh inactive.
CCn1c(CNC(=O)COc2ccc(C(C)C)cc2)nnc1SCC(=O)Nc1ccccc1F was read as Gal4-VP16 FLuc inconclusive, NPSR antag inactive, RORg inh inactive and B2AR arrestin inactive.
For C[C@@H]1C2CC(C/C2=N\NC(=O)c2ccncc2)C1(C)C (stereo not given in full) the results were Gal4-VP16 FLuc 12.6µM, RORg inh 7.94µM and B2AR arrestin inactive.
For CC(=O)Nc1ccc(S(=O)(=O)NNC2=NS(=O)(=O)c3ccccc32)cc1 the results were Gal4-VP16 FLuc inactive, NPSR antag inactive, RORg inh 10µM and B2AR arrestin inactive.
For CC(C)c1ccc(NC(=S)N2CCCC2)cc1 the results were Gal4-VP16 FLuc inconclusive, RORg inh 10µM and B2AR arrestin inactive.
For CCn1c(C)cs/c1=N\C(=S)Nc1ccccc1C the results were Gal4-VP16 FLuc 5.62µM, NPSR antag inactive, RORg inh 2.24µM and B2AR arrestin inactive.
Cc1ccc(C(=O)NC(=S)Nc2cccc3c(C)cc(C)nc23)cc1 was read as Gal4-VP16 FLuc 4.47µM, NPSR antag inactive, RORg inh 1µM and B2AR arrestin inactive.
Screening O=C(c1ccc(S(=O)(=O)c2cccc(Cl)c2)c([N+](=O)[O-])c1)N1CCN(Cc2ccccc2)CC1 returned Gal4-VP16 FLuc 25.1µM, NPSR antag inactive, RORg inh inconclusive and B2AR arrestin inactive.
Screening C/C(=N/NC(=O)CCC(=O)Nc1ccc(Br)cc1)c1ccc(Br)cc1 returned Gal4-VP16 FLuc inactive, RORg inh inactive and B2AR arrestin inactive.
`COc1ccccc1-n1c(=O)oc2ccc(Cl)cc2c1=O` gave Gal4-VP16 FLuc inconclusive, NPSR antag inactive, RORg inh inconclusive and B2AR arrestin inactive.
`O=C1c2cc(Br)ccc2O[C@@H](c2ccc3c(c2)OCO3)[C@@H]1O` gave Gal4-VP16 FLuc inactive and RORg inh inactive.
For CC(=O)c1c(C(C)=O)c(C)n(NC(=O)c2ccncc2)c1C the results were Gal4-VP16 FLuc inactive, NPSR antag inactive, RORg inh inactive and B2AR arrestin inactive.
CCN(CC)c1ccc(N=Nc2nn(C)c(C)c2[N+](=O)[O-])cc1 was read as Gal4-VP16 FLuc inconclusive, NPSR antag inactive, RORg inh 5µM and B2AR arrestin inactive.
Screening O=C(O)CCSc1ccccn1 returned Gal4-VP16 FLuc inactive, NPSR antag inactive, RORg inh inactive and B2AR arrestin inactive.
`O=c1cc(C(Cl)(Cl)Cl)oc2c1ccc1ccccc12` gave Gal4-VP16 FLuc 5.62µM, NPSR antag inactive, RORg inh 1.41µM and B2AR arrestin inactive.
For COc1ccc(CN(CC(=O)NCC2CCCO2)C(=O)CCC(=O)Nc2nccs2)cc1 (stereo not given) the results were Gal4-VP16 FLuc inactive, RORg inh inactive and B2AR arrestin inactive.
CCc1ccc(-n2c(C)cc(/C=N/NC(=O)c3ccncc3)c2C)cc1 was read as Gal4-VP16 FLuc 20µM, NPSR antag inactive, RORg inh 7.1µM and B2AR arrestin inactive.
For O=C(O)C1=C(CSc2nnnn2CS(=O)(=O)O)CS[C@@H]2[C@H](NC(=O)[C@H](O)c3ccccc3)C(=O)N12 the results were Gal4-VP16 FLuc inactive and RORg inh inactive.
Screening S=C(NCc1ccco1)Nc1ccc(Cl)cn1 returned Gal4-VP16 FLuc 2.8µM, RORg inh 2.5µM and B2AR arrestin inactive.
Cc1ccc(S(=O)(=O)n2nnc3ccccc32)c(C)c1C was read as Gal4-VP16 FLuc inactive, NPSR antag inactive, RORg inh inactive and B2AR arrestin inactive.
Screening COc1ccc(N2CC(C(=O)N(CC(C)C)c3c(N)n(Cc4ccccc4)c(=O)[nH]c3=O)CC2=O)c(OC)c1 (stereo not given) returned B2AR arrestin inactive.
Screening Cc1nc2ccc(NS(=O)(=O)c3ccc4c(c3)OCCO4)cc2s1 returned Gal4-VP16 FLuc 8.9µM, NPSR antag inactive, RORg inh inconclusive and B2AR arrestin inactive.
CCOc1ccc(/C=N/Nc2ccc(Cl)nn2)c(O)c1 was read as Gal4-VP16 FLuc 2µM, RORg inh 1.6µM and B2AR arrestin inactive.
For COc1cc(NC(=O)c2ccc(C)cc2)ccc1NC(=O)c1cc2ccccc2o1 the results were Gal4-VP16 FLuc inactive, RORg inh inactive and B2AR arrestin inactive.
Cc1ccccc1OCC(=O)Nc1sc(C(=O)Nc2cccc(C)c2C)c(C)c1C#N was read as Gal4-VP16 FLuc inactive, NPSR antag 3.98µM, RORg inh inactive and B2AR arrestin inactive.

Source: PubChem
